Source: the supplement of paper PMC4954754
± gives the uncertainty stated by the source.

What follows are compounds tested on HEK293T-Rex XBP1-RLuc (assay: XBP1-RLuc splicing reporter activation, triplicate, relative to 500 nM thapsigargin (% of thapsigargin); higher = stronger IRE1/XBP1s reporter activation). Conditions: 6.8 µM; 18 h; screen: confirmation.
Protocol: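 HEK293T-Rex cells stably expressing the ERSE-firefly luciferase (BiP promoter, ATF6-preferring) or XBP1-splicing Renilla luciferase (IRE1/XBP1s) reporter, 1536-well plates, compound at 6.8 µM for 18 hr at 37 °C; luminescence read […] and expressed as % activation = 100*(compound - median DMSO)/(median 500 nM thapsigargin - median DMSO). Primary screen was single-pass; confirmation screen in triplicate (mean ± SD).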

SMILES	XBP1-RLuc splicing reporter activation
O=C(CCCN1CCC2(CC1)C(=O)N(Cc1cccc(F)c1)CN2c1ccccc1)c1ccc(F)cc1	185 ± 9.3
C/C=C(/C)C(=O)O[C@H]1C(C)=C2[C@H]([C@@H]1OC(=O)CCCCCCC)[C@@](C)(OC(C)=O)C[C@H](OC(=O)CCC)[C@@]1(O)[C@H]2OC(=O)[C@@]1(C)O	104
O=C(CCCN1CCC2(CC1)C(=O)NCN2c1ccccc1)c1ccc(F)cc1	202 ± 6.1
CC(=O)NC1C(OC2OC(CC(O)C3OC(n4ccc(=O)[nH]c4=O)C(O)C3O)C(O)C(O)C2NC(=O)/C=C\CCCCCCCCCC(C)C)OC(CO)C(O)C1O (stereo not given)	61.23 ± 0.33
CNc1ccc2oc(C[C@H]3O[C@@]4(CC[C@H]3C)O[C@H]([C@H](C)C(=O)c3ccc[nH]3)[C@H](C)C[C@H]4C)nc2c1C(=O)O	50 ± 2.1
